Reference: the supplement of paper PMC6897291

Experiments:
U-2932 [1] = experiment: growth inhibition by drug alone (1 - RLU/untreated control) (fraction); higher = stronger inhibition; settings: 177Lu-lilotomab satetraxetan 0 ug/ml
How it was run: (§1)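 RIVA or U-2932 cells were left untreated or pretreated for 18 h with a radiolabelled anti-CD37 antibody conjugate (~600 MBq/mg) at 0.5 µg/ml for RIVA or 1 µg/ml for U-2932. The cells were then washed and seeded at 3,000 cells/well on plates pre-printed with the Selleck Cambridge Cancer Compound library, dosed at 10/100 nM for RIVA and 10/1,000 nM for U-2932. From day 3, RealTime-Glo luminescence was read daily after 1 h at 37°C. Growth inhibition was taken as one minus RLU over the mean of the untreated no-drug wells, of which there were 48 per plate.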

RIVA [2] = experiment: as above; settings: 177Lu-lilotomab satetraxetan 0 ug/ml
How it was run: as §1

U-2932 [3] = experiment: growth inhibition by drug plus 177Lu-lilotomab satetraxetan (1 - RLU/untreated control) (fraction); higher = stronger inhibition; settings: 177Lu-lilotomab satetraxetan 1 ug/ml
How it was run: as §1

RIVA [4] = experiment: as above; settings: 177Lu-lilotomab satetraxetan 0.5 ug/ml
How it was run: as §1

Compound	growth inhibition by drug alone (U-2932 [1]; 10 nM, time (day): 3)	growth inhibition by drug alone (U-2932 [1]; 10 nM, time (day): 4)	growth inhibition by drug alone (U-2932 [1]; 10 nM, time (day): 5)	growth inhibition by drug alone (U-2932 [1]; 10 nM, time (day): 6)	growth inhibition by drug alone (U-2932 [1]; 1000 nM, time (day): 3)	growth inhibition by drug alone (U-2932 [1]; 1000 nM, time (day): 4)	growth inhibition by drug alone (U-2932 [1]; 1000 nM, time (day): 5)	growth inhibition by drug alone (U-2932 [1]; 1000 nM, time (day): 6)	growth inhibition by drug alone (RIVA [2]; 10 nM, time (day): 3)	growth inhibition by drug alone (RIVA [2]; 10 nM, time (day): 4)	growth inhibition by drug alone (RIVA [2]; 10 nM, time (day): 5)	growth inhibition by drug alone (RIVA [2]; 10 nM, time (day): 6)	growth inhibition by drug alone (RIVA [2]; 100 nM, time (day): 3)	growth inhibition by drug alone (RIVA [2]; 100 nM, time (day): 4)	growth inhibition by drug alone (RIVA [2]; 100 nM, time (day): 5)	growth inhibition by drug alone (RIVA [2]; 100 nM, time (day): 6)	growth inhibition by drug plus 177Lu-lilotomab satetraxetan (U-2932 [3]; 10 nM, time (day): 3)	growth inhibition by drug plus 177Lu-lilotomab satetraxetan (U-2932 [3]; 10 nM, time (day): 4)	growth inhibition by drug plus 177Lu-lilotomab satetraxetan (U-2932 [3]; 10 nM, time (day): 5)	growth inhibition by drug plus 177Lu-lilotomab satetraxetan (U-2932 [3]; 10 nM, time (day): 6)	growth inhibition by drug plus 177Lu-lilotomab satetraxetan (U-2932 [3]; 1000 nM, time (day): 3)	growth inhibition by drug plus 177Lu-lilotomab satetraxetan (U-2932 [3]; 1000 nM, time (day): 4)	growth inhibition by drug plus 177Lu-lilotomab satetraxetan (U-2932 [3]; 1000 nM, time (day): 5)	growth inhibition by drug plus 177Lu-lilotomab satetraxetan (U-2932 [3]; 1000 nM, time (day): 6)	growth inhibition by drug plus 177Lu-lilotomab satetraxetan (RIVA [4]; 10 nM, time (day): 3)	growth inhibition by drug plus 177Lu-lilotomab satetraxetan (RIVA [4]; 10 nM, time (day): 4)	growth inhibition by drug plus 177Lu-lilotomab satetraxetan (RIVA [4]; 10 nM, time (day): 5)	growth inhibition by drug plus 177Lu-lilotomab satetraxetan (RIVA [4]; 10 nM, time (day): 6)	growth inhibition by drug plus 177Lu-lilotomab satetraxetan (RIVA [4]; 100 nM, time (day): 3)	growth inhibition by drug plus 177Lu-lilotomab satetraxetan (RIVA [4]; 100 nM, time (day): 4)	growth inhibition by drug plus 177Lu-lilotomab satetraxetan (RIVA [4]; 100 nM, time (day): 5)	growth inhibition by drug plus 177Lu-lilotomab satetraxetan (RIVA [4]; 100 nM, time (day): 6)
COc1cc(Nc2ncc(F)c(Nc3ccc4c(n3)NC(=O)C(C)(C)O4)n2)cc(OC)c1OC [R406(free base)]	0.0274	-0.00454	-0.0695	-0.162	0.0655	0.0291	-0.0439	0.00754	0.0167	-0.0293	-0.017	-0.0464	-0.368	-0.333	-0.353	-0.462	-0.0151	0.0369	0.0816	0.0813	0.069	0.0868	0.096	0.227	0.577	0.592	0.602	0.605	0.471	0.564	0.581	0.575
CCC(CC)CC1(C(=O)Nc2ccccc2SC(=O)C(C)C)CCCCC1	0.0325	0.00234	0.00914	0.0506	-0.0537	-0.0604	-0.0741	-0.00871									0.00638	0.0745	0.111	0.2	-0.0639	-0.00533	0.0344	0.206	0.496	0.541	0.564	0.567	0.369	0.456	0.462	0.476
Oc1cccc(-c2nc(N3CCOCC3)c3oc4ncccc4c3n2)c1	0.191	0.128	-0.0145	-0.0687	0.836	0.879	0.891	0.894	0.135	0.0735	0.0557	-0.0131	0.762	0.695	0.667	0.585	0.125	0.138	0.171	0.231	0.633	0.625	0.627	0.655	0.54	0.556	0.562	0.572	0.837	0.831	0.827	0.824
Cn1c(=O)c(F)c(Nc2ccc(I)cc2F)c2c(=O)n(C[C@@H](O)CO)cnc21	0.14	0.135	0.0576	-0.0158	0.131	0.169	0.099	0.12									0.103	0.169	0.176	0.21	0.189	0.254	0.249	0.347	0.522	0.484	0.489	0.487	0.579	0.588	0.55	0.496
CNC(=O)c1ccccc1Sc1ccc2c(/C=C/c3ccccn3)n[nH]c2c1 [Axitinib]	-0.00761	0.0176	0.0231	-0.0205	0.0126	0.0489	-0.0091	-0.0631	-0.0928	-0.118	-0.216	-0.609	-0.116	-0.0759	-0.117	-0.195	0.0328	0.0444	0.0505	0.163	-0.0364	0.0807	0.114	0.196	0.405	0.507	0.522	0.533	0.439	0.479	0.492	0.484
Nc1nc(Cl)nc2c1ncn2[C@@H]1O[C@H](CO)[C@@H](O)[C@@H]1F [Clofarabine]	0.0673	0.0292	-0.0979	-0.0594	0.929	0.958	0.972	0.979									0.00886	0.0897	0.102	0.0953	0.925	0.961	0.977	0.985	0.51	0.568	0.575	0.586	0.872	0.923	0.943	0.959
CC[C@H]1OC(=O)[C@H](C)[C@@H](O[C@H]2C[C@@](C)(OC)[C@@H](O)[C@H](C)O2)[C@H](C)[C@@H](O[C@@H]2O[C@H](C)C[C@H](N(C)C)[C@H]2O)[C@](C)(O)C[C@@H](C)CN(C)[C@H](C)[C@@H](O)[C@]1(C)O [Azithromycin (Zithromax)]	0.204	0.13	0.0304	-0.0338	0.0821	0.11	0.0532	-0.0307									0.138	0.178	0.198	0.299	0.0676	0.168	0.163	0.224	0.526	0.619	0.633	0.639	0.499	0.586	0.576	0.561
CC(C)CC(=O)Nc1n[nH]c2c1CN(C(=O)C1CCN(C)CC1)C2(C)C	0.109	0.0893	0.0354	-0.0355	0.595	0.787	0.911	0.958									0.0658	0.101	0.0816	0.125	0.692	0.855	0.93	0.967	0.403	0.515	0.533	0.549	0.35	0.419	0.465	0.517
COc1cc(Nc2c(C#N)cnc3cc(OCCCN4CCN(C)CC4)c(OC)cc23)c(Cl)cc1Cl [Bosutinib (SKI-606)]	0.086	0.0525	-0.0862	-0.0345	0.264	0.239	0.19	0.239									0.0416	0.085	0.124	0.135	0.333	0.281	0.33	0.431	0.588	0.626	0.647	0.638	0.263	0.36	0.378	0.403
